About 83,000 compounds went through this panel and 20% of them were active in at least one assay; those are over-represented in the sample as a whole.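 Note: values are percent growth. 100 is the growth of untreated cells, values between 100 and 0 indicate rising inhibition; between -100 and 0 indicates cell death.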 Calls of active or inactive are those of the source. Rule for the calls: active = growth percent below 10; inactive = the rest.
Assays:
Test in all cases: NCI-60 one-dose screen, 48 h (100 = growth as untreated, 0 = no growth, -100 = all killed)
[1] = test system: SK-MEL-2 melanoma; settings: 10 µM unless noted
[2] = test system: SN12C renal; settings: 10 µM unless noted
[3] = test system: UO-31 renal; settings: 10 µM unless noted
[4] = test system: TK-10 renal; settings: 10 µM unless noted
[5] = test system: ACHN renal; settings: 10 µM unless noted
[6] = test system: CAKI-1 renal; settings: 10 µM unless noted
[7] = test system: A498 renal; settings: 10 µM unless noted
[8] = test system: CCRF-CEM leukemia; settings: 10 µM unless noted
[9] = test system: MOLT-4 leukemia; settings: 10 µM unless noted
[10] = test system: RPMI-8226 leukemia; settings: 10 µM
[11] = test system: OVCAR-8 ovarian; settings: 10 µM unless noted
[12] = test system: OVCAR-5 ovarian; settings: 10 µM unless noted
[13] = test system: SK-OV-3 ovarian; settings: 10 µM
[14] = test system: IGROV1 ovarian; settings: 10 µM unless noted
[15] = test system: HS 578T breast; settings: 10 µM unless noted
[16] = test system: NCI/ADR-RES ovarian; settings: 10 µM unless noted
[17] = test system: SR leukemia; settings: 10 µM unless noted
[18] = test system: OVCAR-3 ovarian; settings: 10 µM unless noted
[19] = test system: OVCAR-4 ovarian; settings: 10 µM unless noted

Measured: growth

Cc1c(C)n(CC(O)CNC2CCCCC2C)c2ccccc12 (stereo unspecified)
inactive: [7] 63.3% | [13] 52.9% | [15] 28.3%
active: [1] -49.9% | [2] -41.9% | [3] -87.5% | [4] -76.3% | [5] -41.3% | [6] -38.7% | [8] -9.05% | [9] 4.33% | [10] -10.6% | [11] 4.94% | [12] -58.8% | [14] -73.1% | [16] 3.85%

Clc1ccccc1Nc1ccc2nnc(-c3ccncc3)n2n1
inactive: [1] 100% | [2] 87% | [3] 89.5% | [4] 76.8% | [5] 96.6% | [6] 86.1% | [7] 72.8% | [8] 79.1% | [9] 89.6% | [17] 38.6% | [10] 96.2% | [11] 101% | [12] 106% | [13] 121% | [18] 110% | [15] 99.6% | [16] 105%

COc1cccc(Nc2nc(NCCO)c3ccccc3n2)c1
inactive: [1] 103% | [2] 81.6% | [3] 74.4% | [4] 106% | [5] 79.7% | [6] 70.6% | [7] 43.8% | [8] 22.4% | [17] 47.1% | [10] 13.7% | [11] 81.9% | [12] 101% | [13] 102% | [18] 61.5% | [15] 62.4% | [16] 63.9%

O=[N+]([O-])c1cc2c(cc1Br)C1C(C3C2C(Cl)(Cl)C(Cl)=C(Cl)C3(Cl)Cl)C(Cl)(Cl)C(Cl)=C(Cl)C1(Cl)Cl (stereo unspecified)
inactive: [1] 81.2% | [2] 98.7% | [3] 74.4% | [4] 103% | [5] 102% | [6] 91.4% | [7] 111% | [8] 86.5% | [9] 95.1% | [10] 88.1% | [12] 102% | [19] 102% | [13] 101% | [14] 102% | [18] 95.6% | [15] 114% | [16] 94%

COc1ccc(C(=O)C2=CC(=O)C(=O)C2)cc1OC
inactive: [1] 101% | [2] 109% | [3] 91.5% | [4] 98.7% | [5] 103% | [6] 97.4% | [7] 94.3% | [8] 95.3% | [9] 101% | [10] 98.7% | [11] 113% | [12] 98.2% | [19] 109% | [13] 104% | [14] 99.3% | [18] 108% | [15] 110% | [16] 99.5%

COC1(OC)C2(Cl)C=C(c3ccccc3)C1(Cl)C(Cl)=C2Cl (stereo unspecified)
inactive: [1] 87% | [2] 104% | [3] 70% | [4] 106% | [5] 108% | [6] 92.7% | [7] 105% | [8] 91% | [9] 74.3% | [17] 83.9% | [10] 92.4% | [12] 101% | [19] 88.6% | [13] 90.3% | [14] 90% | [15] 116% | [16] 98.9%

Cc1oc2c(c1C(=O)N1CC[C@@H](N)C1)C(=O)c1c(c(O)c3ccccc3c1O)C2=O
inactive: [1] 77.4% | [2] 22% | [4] 57% | [5] 14.8% | [6] 28.1% | [7] 61.5% | [10] 12.4% | [11] 12.9% | [12] 85.3% | [13] 35.3% | [15] 34.3%
active: [3] 4.23% | [8] -3.65% | [9] 0.576% | [17] 1.4% | [18] 3.52% | [16] 8.79%

COc1ccc(-c2nc(Nc3ccc(F)cc3)nc(Nc3ccc4c(c3)nc(C)n4Cc3ccccc3)n2)cc1
inactive: [1] 48.2% | [2] 48.4% | [3] 29.3% | [4] 74.9% | [5] 37.1% | [6] 83.2% | [7] 72.7% | [12] 88.1% | [19] 42.6% | [13] 76.8% | [14] 36.4% | [18] 50.5% | [15] 54.5% | [16] 26.6%
active: [8] -6.22% | [9] -9.61% | [17] -20.4% | [10] -17.7%

CCOC(=O)C(CC(c1ccccc1)N1CCCCC1)[N+](=O)[O-] (stereo unspecified)
inactive: [1] 88.5% | [2] 76.9% | [3] 46.2% | [4] 112% | [5] 72.6% | [6] 103% | [7] 88.4% | [8] 49.5% | [9] 63.7% | [17] 77.7% | [10] 57.9% | [12] 104% | [13] 97.7% | [14] 76.3% | [18] 53.3% | [15] 98.6% | [16] 61.4%

Cc1cc(=O)oc2c1ccc1oc(C(=O)c3ccccc3)c(C)c12
inactive: [1] 104% | [2] 71% | [3] 100% | [4] 113% | [5] 76.9% | [6] 77.1% | [7] 82.8% | [8] 69.1% | [17] 60.3% | [10] 69.5% | [11] 76.2% | [12] 104% | [13] 109% | [14] 102% | [18] 85.6% | [15] 103% | [16] 83.3%

CCOC(=O)c1sc(NC(=O)CN2CCC(Cc3ccccc3)CC2)nc1C
inactive: [1] 133% | [2] 106% | [3] 80.4% | [4] 106% | [5] 107% | [6] 99.4% | [7] 100% | [8] 94.1% | [9] 84.3% | [17] 83.7% | [12] 103% | [19] 98.6% | [13] 102% | [14] 87.6% | [18] 108% | [15] 83.4% | [16] 94.1%

Clc1cccc(Cl)c1Nc1ccc2nnc(-c3ccncc3)n2n1
inactive: [1] 104% | [2] 95.9% | [3] 96.1% | [4] 102% | [5] 105% | [6] 89.2% | [7] 90.5% | [8] 80.7% | [9] 96.1% | [17] 62.4% | [10] 93.3% | [11] 97.6% | [12] 102% | [13] 109% | [14] 93.8% | [18] 110% | [15] 103% | [16] 101%

COc1ccc(/C=N/NC(=O)c2cnn3c2NC(c2ccccc2)C3)cc1OC1CCCC1 (stereo unspecified)
inactive: [1] 107% | [2] 90.7% | [3] 80.1% | [4] 109% | [5] 95.3% | [6] 77.8% | [8] 90.7% | [9] 69.1% | [17] 47.2% | [10] 79% | [11] 85% | [12] 101% | [19] 76.5% | [14] 101% | [18] 106% | [15] 88% | [16] 92.7%

Cc1ccc(C(=O)Nc2ccccc2N)cc1
active: [8] 4.67%
inactive: [1] 57.5% | [2] 64% | [3] 37.4% | [5] 87.7% | [6] 93.7% | [7] 54.9% | [9] 30.9% | [10] 15% | [11] 59.5% | [12] 51.1% | [19] 99.5% | [13] 92.9% | [14] 70.1% | [18] 90.8% | [15] 71.4% | [16] 44.2%

COc1ccc(/C=C/C(=O)N2CCC(O)CC2)cc1OC1CCCC1
inactive: [1] 107% | [2] 95% | [3] 87.8% | [4] 102% | [5] 102% | [6] 93.1% | [8] 119% | [9] 97.6% | [17] 108% | [10] 107% | [11] 96.5% | [12] 104% | [14] 104% | [15] 96.1% | [16] 106%

COc1cc(/C=C/C(=O)C2=C(/C=C/c3ccc(O)c(OC)c3)NC(=O)NC2c2ccc(O)c(OC)c2)ccc1O (stereo unspecified)
inactive: [1] 105% | [2] 93.6% | [3] 84.4% | [5] 88.2% | [6] 93.9% | [7] 101% | [8] 69.8% | [9] 70.3% | [17] 79% | [10] 76.2% | [11] 86.3% | [12] 94.2% | [19] 93% | [13] 116% | [14] 113% | [18] 104% | [15] 81% | [16] 107%

Cc1ccc2c(c1)c(Sc1ccc(C(=O)NO)cc1)c1n2CN(C)CC1
active: [1] 7.15% | [2] 9.16% | [7] 6.35% | [8] -5.94% | [9] -10.5% | [17] 5.05% | [10] 1.92% | [11] 5.57% | [12] 7.36% | [18] -7.94%
inactive: [3] 45.9% | [5] 26.8% | [6] 62.9% | [13] 21.1% | [14] 42.4% | [15] 33.5% | [16] 53.1%

C[C@@H](Oc1cc(-c2cnn(C3CC4(CNC4)C3)c2)cnc1N)c1c(Cl)ccc(F)c1Cl
active: [9] 0.522%
inactive: [1] 32.6% | [2] 22.9% | [3] 51.5% | [5] 48.6% | [6] 65.7% | [7] 24% | [8] 24% | [10] 27.7% | [11] 48.9% | [12] 38.1% | [19] 48.2% | [13] 66.3% | [14] 64.2% | [18] 63.2% | [15] 41.6% | [16] 91.3%
